High-throughput results deposited in PubChem BioAssay by National Center for Advancing Translational Sciences (NCATS).
HT1080NT lethal = kills 2HG-producing HT-1080-NT fibrosarcoma cells. 1.6% of 360,000 active. HT-1080-NT fibrosarcoma viability, CellTiter-Glo ATP luminescence, 48 h. Potency, µM (highest dose often 46.1 µM), for the others: top-dose activity, negative = less viability, hits mostly cytotoxic;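 further: NT is the 2HG producing partner of a matched IDH1 knockdown line; potency means the concentration at half of the fitted maximal effect; 0% = DMSO-treated cells and -100% = media-only wells without cells; nearly all actives have a fitted effect of over 55% in size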
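Fibrosarcoma NT cells, 750 per well in 5% FBS RPMI, were exposed to compound for 48 hours. Viability: CellTiter-Glo luminescence.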
IL-1B inflam inh = blocks inflammasome-driven IL-1 beta release; THP-1 LPS/ATP IL-1B secretion, AlphaLISA, 16 h; hits give low values; AID 743279; 4.7% of 360,000 active; activity change, % at 57.5 µM; in the data active means activity change below about -50%; inconclusive means mostly about -30% to -49%
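THP-1 cells pretreated 1 hr with compounds (up to 57.5 uM final), then stimulated with LPS (250 ng/mL final) plus ATP (1.25 mM final); secreted IL-1B measured by AlphaLISA after 16 hr, decreased signal indicating inhibition.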
DT40 TDP1 CPT = growth inhibition of DT40 Tdp1-/-;hTDP1 cells with camptothecin (screen for TDP1 inhibitors); chicken DT40 Tdp1-/-;hTDP1 cells + 20 nM CPT, ATP luminescence, 48 h; Potency, µM (series often up to 46.2 µM), for the others: top-dose activity change, negative = growth inhibition, hits mostly inhibitors; 12% of 420,000 active; AID 686979; further: potency means the concentration at half of the fitted maximal effect; nearly all actives have a fitted effect of over 55% in size
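Cell growth measured by CellTiter-Glo luminescence after a minimum 48 h, 37 C compound exposure with 20 nM CPT in Tdp1-knockout DT40 cells stably expressing hTDP1, seeded 400/well; qHTS titration format.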
DT40 TDP1 no CPT = qHTS for Inhibitors of human tyrosyl-DNA phosphodiesterase 1 (TDP1): qHTS in cells in absence of CPT. AID 686978, 2013. Potency, µM (highest dose often 46.2 µM), for inactives: at the top dose activity change, negative = growth inhibition, actives largely listed as inhibitors. DT40 Tdp1-/- hTDP1 cells, no CPT, ATP luminescence, 48 h. 15% of 420,000 active; further: potency means the concentration at half of the fitted maximal effect; nearly all actives have a fitted effect of over 55% in size
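Seeded 400 DT40-hTDP1 cells/well (vehicle DMSO, no 20 nM CPT); pinned compounds; ≥48 hr at 37 °C; CellTiter-Glo luminescence as viability measure.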
HT1080 IDH1KD tx = kills HT-1080 cells with IDH1 knockdown | AID 686971 | 2% of 360,000 active | HT-1080 IDH1 knockdown viability, ATP luminescence, 48 h | Potency, µM (series often up to 46.1 µM), for inactives: top-dose activity, negative = toxicity, actives largely listed as cytotoxic;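 further: potency means the concentration at half of the fitted maximal effect; 0% = DMSO wells and -100% = cell-free medium wells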
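Viability of IDH1-knockdown HT-1080 fibrosarcoma cells was assessed by CellTiter-Glo after 48 h at 37 °C with titrated compound; concentration-effect curves were classified by fit quality and response size.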
* = called active by the depositor. In the library only some 19% were active in any assay of this set; here they are far more common. Unless noted, the call rests on the fitted dose curve; in most records, active means well fitted curve in the direction sought with a large enough effect; inconclusive means small, poorly fitted or top-dose-only effect, or another doubt; inactive means no such curve, though single readings can be large; an effect the other way counts as inactive or inconclusive. Unless noted, on the % scale 0 is the no-effect control and ±100 the full control effect.

How did O=C(NCC(=O)N(c1ccccc1)C(C(=O)NC1CCCCC1)c1cccnc1)c1ccco1 (stereo not given) do in these assays?
HT1080NT lethal: 13.8%; IL-1B inflam inh: 17.3; DT40 TDP1 CPT: 17.2%; DT40 TDP1 no CPT: -0.2%; HT1080 IDH1KD tx: 15.6%

Results for COc1ccc(NCCC(O)c2ccc(Cl)cc2)cc1 (stereo not given) ?
HT1080NT lethal: 1.2%; IL-1B inflam inh: -16.1; DT40 TDP1 CPT: 8.9%; DT40 TDP1 no CPT: -8.7%; HT1080 IDH1KD tx: 10.1%

Results for O=C(c1cc(-c2ccc(Br)cc2)n[nH]1)N1CCN(C(=O)c2ccccc2Br)CC1 ?
HT1080NT lethal: -16.3%; IL-1B inflam inh: -10.8; DT40 TDP1 CPT: inconclusive; DT40 TDP1 no CPT: inconclusive; HT1080 IDH1KD tx: 0.0%

How did CCC(C(=O)NC1CCCCC1)n1nc(C)c2sc3ccccc3c2c1=O (stereo not given) do in these assays?
DT40 TDP1 CPT: 10.3µM*; DT40 TDP1 no CPT: 9.2µM*

Results for Cc1ccc(CCc2nnc(SCC(=O)Nc3cccc(Cl)c3)n2-c2ccccc2)o1 ?
HT1080NT lethal: -24.7%; IL-1B inflam inh: 1.2; DT40 TDP1 CPT: inconclusive; DT40 TDP1 no CPT: 13µM*; HT1080 IDH1KD tx: -11.5%

How did CC(C(=O)NC1CCCCC1)N1CCN(C)CC1 (stereo not given) do in these assays?
HT1080NT lethal: 3.9%; IL-1B inflam inh: -28.4; DT40 TDP1 CPT: -5.2%; DT40 TDP1 no CPT: 24.8%; HT1080 IDH1KD tx: 8.8%

Results for O=C(c1ccc(SCc2cccc(Br)c2)c([N+](=O)[O-])c1)N1CCN(c2ccccn2)CC1 ?
HT1080NT lethal: 0.1%; IL-1B inflam inh: -7.1; DT40 TDP1 CPT: inconclusive; DT40 TDP1 no CPT: -20.4%; HT1080 IDH1KD tx: 11.5%

How did COc1ccccc1C1CCN(C(=O)c2cccs2)CC1 do in these assays?
HT1080NT lethal: -0.4%; IL-1B inflam inh: -53.5*; DT40 TDP1 CPT: -11.2%; DT40 TDP1 no CPT: -18.6%; HT1080 IDH1KD tx: 3.1%

Results for NC(=O)CC(NC(=O)c1ccc(Br)cc1)c1ccc(N2CCN(c3ccccn3)CC2)c([N+](=O)[O-])c1 (stereo not given) ?
HT1080NT lethal: 0.5%; IL-1B inflam inh: -17.3; DT40 TDP1 CPT: 23.1µM*; DT40 TDP1 no CPT: 20.6µM*; HT1080 IDH1KD tx: 1.2%

Results for COCCCn1c(=O)c2ccccc2n(Cc2ccccc2C)c1=O ?
HT1080NT lethal: -12.0%; IL-1B inflam inh: -13.2; DT40 TDP1 CPT: inconclusive; DT40 TDP1 no CPT: inconclusive; HT1080 IDH1KD tx: -2.5%

What do the screens show for `COc1ccccc1NCC(O)COc1ccc(C(C)(C)C)cc1` (stereo not given)?
HT1080NT lethal: 16.4µM*; IL-1B inflam inh: -105.8*; DT40 TDP1 CPT: 14.6µM*; DT40 TDP1 no CPT: 16.4µM*; HT1080 IDH1KD tx: 16.4µM*

What do the screens show for `COC(=O)[C@]1(Cc2ccccc2)N[C@H](CN(C)C(=O)c2ccc(C)cc2)[C@@H]2C(=O)N(Cc3ccccc3)C(=O)[C@@H]21`?
HT1080NT lethal: 5.1%; IL-1B inflam inh: -2.2; DT40 TDP1 CPT: inconclusive; DT40 TDP1 no CPT: 18.4µM*; HT1080 IDH1KD tx: 0.4%

What do the screens show for `Cc1nn(-c2ccccc2)c(=S)c2ccccc12`?
HT1080NT lethal: 9.9%; IL-1B inflam inh: 1.0; DT40 TDP1 CPT: -3.5%; DT40 TDP1 no CPT: 14.9%; HT1080 IDH1KD tx: 3.0%

What do the screens show for `Cc1ccc(C2(O)C(=O)c3ccccc3C2=O)c(O)c1C`?
HT1080NT lethal: -2.5%; IL-1B inflam inh: -10.5; DT40 TDP1 CPT: inconclusive; DT40 TDP1 no CPT: inconclusive; HT1080 IDH1KD tx: -29.4%

Results for O=C(Nc1cccc(-c2ccc(N3CCOCC3)nn2)c1)c1cccc(Cl)c1 ?
HT1080NT lethal: 2.3%; IL-1B inflam inh: 11.2; DT40 TDP1 CPT: -21.5%; DT40 TDP1 no CPT: 20.6µM*; HT1080 IDH1KD tx: -1.3%

How did Clc1cccc(CNc2nc(-c3cccnc3)nc3ccccc23)c1 do in these assays?
HT1080NT lethal: -29.9%; IL-1B inflam inh: -16.6; DT40 TDP1 CPT: inconclusive; DT40 TDP1 no CPT: inconclusive; HT1080 IDH1KD tx: inconclusive

What do the screens show for `CCOC(=O)C(=O)Nc1cc(Cl)ccc1C`?
HT1080NT lethal: 7.8%; IL-1B inflam inh: 12.2; DT40 TDP1 CPT: 2.0%; DT40 TDP1 no CPT: 5.6%; HT1080 IDH1KD tx: 6.0%

Results for Nc1cccc(CCc2nc3cc4ccccc4cc3[nH]2)c1 ?
HT1080NT lethal: inconclusive; IL-1B inflam inh: inconclusive; DT40 TDP1 CPT: 3.26µM*; DT40 TDP1 no CPT: 4.11µM*; HT1080 IDH1KD tx: 10.3µM*

What do the screens show for `O=C(COc1ncnc2ccccc12)NCc1ccc2c(c1)OCO2`?
HT1080NT lethal: -3.4%; IL-1B inflam inh: 15.2; DT40 TDP1 CPT: 0.3%; DT40 TDP1 no CPT: -18.1%; HT1080 IDH1KD tx: -1.2%

What do the screens show for `CC(=O)c1ccc(-c2cnc3c(NC=O)cc(-c4cccc(C(=O)N(C)C)c4)cn23)cc1`?
HT1080NT lethal: inconclusive; IL-1B inflam inh: 8.5; DT40 TDP1 CPT: 5.17µM*; DT40 TDP1 no CPT: 7.31µM*; HT1080 IDH1KD tx: inconclusive

How did COc1cc(C(C(=O)NC2CCCCC2)N(C(=O)Cc2c[nH]c3ccccc23)c2ccc(C)cc2)cc(OC)c1OC (stereo not given) do in these assays?
HT1080NT lethal: -4.5%; IL-1B inflam inh: -16.3; DT40 TDP1 CPT: 23.1µM*; DT40 TDP1 no CPT: 25.9µM*; HT1080 IDH1KD tx: -10.7%

What do the screens show for `CC(=O)N1CCN(c2ccc(NC(=O)c3ccc(F)cc3)cc2)CC1`?
HT1080NT lethal: 1.0%; IL-1B inflam inh: -4.9; DT40 TDP1 CPT: 8.3%; DT40 TDP1 no CPT: -13.2%; HT1080 IDH1KD tx: 1.8%

Results for C#CCn1c(=NC(=O)CSC(C)=O)sc2cc(F)ccc21 ?
HT1080NT lethal: 0.2%; IL-1B inflam inh: -1.3; DT40 TDP1 CPT: 10.3µM*; DT40 TDP1 no CPT: 20.6µM*; HT1080 IDH1KD tx: 0.9%

How did Cc1cccc(NC(=O)N2CCC(NC(=O)C3CCCCC3)CC2)c1 do in these assays?
HT1080NT lethal: 3.0%; IL-1B inflam inh: 11.1; DT40 TDP1 CPT: -4.6%; DT40 TDP1 no CPT: 6.4%; HT1080 IDH1KD tx: 0.8%

How did O=C(COC(=O)C1CCC1)NCc1ccc(F)cc1 do in these assays?
HT1080NT lethal: 6.1%; IL-1B inflam inh: 2.7; DT40 TDP1 CPT: -7.2%; DT40 TDP1 no CPT: 0.6%; HT1080 IDH1KD tx: 22.3%

What do the screens show for `O=C(c1cc2cccc([N+](=O)[O-])c2oc1=O)N1CCOCC1`?
HT1080NT lethal: 4.0%; IL-1B inflam inh: -7.3; DT40 TDP1 CPT: 2.7%; DT40 TDP1 no CPT: -22.2%; HT1080 IDH1KD tx: 4.1%
